Assay [1] has as its target Cellular tumor antigen p53 (Homo sapiens) (UniProt P04637). As to the kind of experiment: Primary qHTS for small molecule compounds that upregulate eGFP-tagged delta133p53alpha (in N-terminal) cells. (AID 2060322).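 Also: 0% = DMSO vehicle and 100% = reference activator; nearly all actives have a fitted effect of over 75% in size.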 The conditions noted are these: NCI-H358 eGFP-delta133p53alpha fluorescence, 24 h; activation: active compounds read high. An outline of the steps: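 NCI-H358 cells pre-induced 24 h with 10 ng/ml doxycycline to express N-terminal eGFP-delta133p53alpha, then dosed 24 h at 37C without doxycycline; fixed, Hoechst-stained, GFP intensity by laser scanning cytometry, normalized to DMSO (0%) and 57.5 uM 5-azacytidine (100%).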
(In qHTS, concentration-response curves come from the screen itself.)

Assay [2] can be described thus: BET inhibitor-based combinations targeting novel dependencies in MECOM-rearranged (r) AML: SET-2 cell line (AID 2202231). Also: nearly all actives have a fitted effect of over 35% in size. Also: potency is read from the fitted curve at half-maximal effect.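 As to viability: plate controls were DMSO treated cells for no effect and wells without cells for full effect.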 Particulars: SET-2 AML cells viability, CellTiter-Glo luminescence, 48 h; viability: active compounds read low, concentration not given here. The method, boiled down: (§1)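 Viability of cells (500 per well) is scored by luminescent CellTiter-Glo at 48 hr post-dosing. Eleven-point titrations are normalized to DMSO and empty controls and reduced to AUC values.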
Background: Cellular ATP, detected with luciferase, serves as a proxy for viable cell number.

Assay [3] can be described thus: BET inhibitor-based combinations targeting novel dependencies in MECOM-rearranged (r) AML: MV-4-11 cell line (AID 2202233). Also: nearly all actives have a fitted effect of over 45% in size. Also: potency is read from the fitted curve at half-maximal effect. The conditions noted are these: MV-4-11 AML viability, CellTiter-Glo luminescence, 48 h; series mostly up to 46 µM. The method, boiled down: (§2)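 Using pin-tool transfer, drugs were added in 11 doses to cells (500/well), incubated 48 hr, and assessed with CellTiter-Glo. Z-AUC is a mean-centring transformation applied separately to each screened line.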

Assay [4] is described as follows: BET inhibitor-based combinations targeting novel dependencies in MECOM-rearranged (r) AML: HNT-34 cell line (AID 2202234). Also: nearly all actives have a fitted effect of over 35% in size. Also: potency is read from the fitted curve at half-maximal effect. The conditions noted are these: HNT-34 AML viability, CellTiter-Glo luminescence, 48 h; series mostly up to 46 µM. An outline of the steps: as §2
Assay [5] in a line: BET inhibitor-based combinations targeting novel dependencies in MECOM-rearranged (r) AML: UCSD-AML1 cell line (AID 2202235). Also: nearly all actives have a fitted effect of over 40% in size. Also: potency is read from the fitted curve at half-maximal effect. The conditions noted are these: UCSD-AML1 AML cells viability, CellTiter-Glo, 48 h; series mostly up to 46 µM. The method, boiled down:
as §2

Assay [6] in a line: BET inhibitor-based combinations targeting novel dependencies in MECOM-rearranged (r) AML: AML-191 cell line (AID 2202236; also: nearly all actives have a fitted effect of over 35% in size; also: potency is read from the fitted curve at half-maximal effect). The conditions noted are these: AML-191 viability, CellTiter-Glo luminescence, 48 h; series mostly up to 46 µM. The method, boiled down: as §1
A short description of assay [7]: BET inhibitor-based combinations targeting novel dependencies in MECOM-rearranged (r) AML: AML-194 cell line (AID 2202237; also: nearly all actives have a fitted effect of over 40% in size; also: potency is read from the fitted curve at half-maximal effect). Particulars: AML-194 (MECOM-r AML) viability, CellTiter-Glo, 48 h; series mostly up to 46 µM. An outline of the steps:
as §1

For 21 compounds, activation, viability and Potency results are on record in PubChem BioAssay (NCATS).

Where “and” joins values, the source holds several entries; their conditions need not be identical. Equal values may be shown once. Inconclusive results are not listed. Values without a mark were called inactive. Calls of active or inactive are those of the source. Calls follow the shape of the dose curve; as a rule, active = well fitted curve in the direction sought with a large enough effect; inconclusive = small, poorly fitted or top-dose-only effect, or another doubt; inactive = no such curve, though single readings can be large; an effect the other way counts as inactive or inconclusive.

Chain of Cellular tumor antigen p53 (Homo sapiens) (P04637 whole entry, looked up): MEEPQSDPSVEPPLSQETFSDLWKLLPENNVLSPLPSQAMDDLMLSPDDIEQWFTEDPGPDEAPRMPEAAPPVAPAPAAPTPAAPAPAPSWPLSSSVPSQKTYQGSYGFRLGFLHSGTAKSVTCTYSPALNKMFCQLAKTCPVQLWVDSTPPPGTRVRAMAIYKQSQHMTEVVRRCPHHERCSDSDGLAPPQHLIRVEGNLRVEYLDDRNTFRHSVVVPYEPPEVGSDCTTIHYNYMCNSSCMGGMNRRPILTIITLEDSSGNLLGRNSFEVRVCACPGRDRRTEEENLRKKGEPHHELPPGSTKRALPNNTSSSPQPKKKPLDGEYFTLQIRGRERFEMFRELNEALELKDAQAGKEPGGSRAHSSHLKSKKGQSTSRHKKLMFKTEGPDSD

As for `CC(C)[C@H](N)C(=O)OCCOCn1cnc2c(=O)[nH]c(N)nc21`, the activation in assay [1] is -14.1% and 18.6%. Moreover, the viability in assay [2] was 92.3%. Besides, the Potency result in assay [3], in assay [4], in assay [5], in assay [6] and in assay [7] was “inactive” throughout.

As to `Cc1nnc(NS(=O)(=O)c2ccc(N)cc2)s1`, the activation in assay [1] was -14.2% and -3.76%. Also, the viability in assay [2] was 113%. Further, the Potency result in assay [3], in assay [4], in assay [5], in assay [6] and in assay [7] was “inactive” in each case.

For `C[C@@H](Oc1cc(-n2cnc3ccc(CN4CCN(C)CC4)cc32)sc1C(N)=O)c1ccccc1C(F)(F)F`, in assay [1], the activation was 2.47%. Moreover, the Potency is 0.105 µM (active) in assay [2], 0.105 µM (active) in assay [3], 0.118 µM (active) in assay [5] and 0.0934 µM (active) in assay [6].

On to `O=C(O)c1nc(=O)[nH]c(=O)[nH]1`, for which the activation in assay [1] is 3.67%. In addition, the viability in assay [2] was 105%. In addition, the Potency result in assay [3], in assay [4], in assay [6] and in assay [7] was “inactive” in each case.

Turning to `CCOc1ccccc1N=Nc1c(C)[nH]n(-c2nc(-c3ccccc3)cs2)c1=O`, the activation in assay [1] was 25.3%. Besides, the viability in assay [2] is 118%. The Potency result in assay [3], in assay [4], in assay [6] and in assay [7] was “inactive” throughout.

Take `CCN(CC)CCOc1ccc(Cc2ccccc2)cc1`: the activation in assay [1] is -6.69% and 6.46%. In addition, the Potency in assay [2] is 16.6 µM (active). The Potency entry in assay [3], in assay [5] and in assay [7] was “inactive” in each case.

`CNC(=O)[C@H](Cc1ccccc1)NC(=O)[C@H](CC(C)C)[C@H](CSc1cccs1)C(=O)NO`: the activation in assay [1] was -8.09%. For the same compound, the viability in assay [2] was 98.9%. For the same compound, the figures for the Potency in assay [3] and in assay [6] were 7.42 µM (active) and 13.2 µM (active), respectively. The Potency result in assay [5] and in assay [7] was “inactive” throughout.

For the compound `O=C(CN1C(=O)C2(CCCC2)NC[C@H]1c1cc(F)cc(F)c1)Nc1ccc2c(c1)C[C@@]1(C2)C(=O)Nc2ncccc21`, the activation in assay [1] is 22.6%. Also, the viability in assay [2] is 98.8%. Also, the Potency result in assay [3], in assay [4], in assay [5], in assay [6] and in assay [7] was “inactive” in each case.

With `COc1ccc2cccc(CCNC(C)=O)c2c1`, in assay [1], the activation is 3.03%. The viability in assay [2] was 116%. For the same compound, the Potency result in assay [3], in assay [4], in assay [5], in assay [6] and in assay [7] was “inactive” throughout.

Regarding `CC[C@H](C=C[C@@H](C)[C@H]1CC[C@H]2[C@@H]3CC=C4C[C@@H](O)CC[C@]4(C)[C@@H]3CC[C@]12C)C(C)C`, the activation in assay [1] was -9.05%. The viability in assay [2] was 107%. In addition, the Potency entry in assay [3], in assay [4], in assay [6] and in assay [7] was “inactive” in each case.

For `C#CCN[C@@H]1CCc2ccccc21`, the activation in assay [1] was -13.4% and -11.3%. The viability in assay [2] was 116%. Also, the Potency result in assay [3], in assay [4], in assay [5], in assay [6] and in assay [7] was “inactive” each time.

Take `C[C@H](CCC(=O)O)[C@H]1CCC2C3C[C@H](O)[C@@H]4C[C@H](O)CC[C@]4(C)C3CC[C@@]21C` (stereo partly specified): in assay [1], the activation was 10.8%. In addition, the viability in assay [2] was 119%. Also, the Potency entry in assay [3], in assay [4], in assay [5], in assay [6] and in assay [7] was “inactive” throughout.

As for `O=C(O)CCNC(=O)c1ccc(N=Nc2ccc(O)c(C(=O)O)c2)cc1`, the activation in assay [1] was -19.8% and -1.86%. In assay [2], the viability is 118%. Besides, the Potency result in assay [3], in assay [4], in assay [6] and in assay [7] was “inactive” in each case.

For `N[C@H](CSC(c1ccccc1)(c1ccccc1)c1ccccc1)C(=O)O`, the activation in assay [1] was -3.21%. Moreover, the viability in assay [2] is 109%. For the same compound, the Potency result in assay [3], in assay [5] and in assay [7] was “inactive” each time.

Regarding `O=c1c(O)c(-c2ccc(O)cc2)oc2cc(O)cc(O)c12`, the activation in assay [1] was 36.9%. The viability in assay [2] is 105%. Besides, the Potency in assay [3] is 9.34 µM (active); in assay [6], 14.8 µM (active). The Potency result in assay [5] and in assay [7] was “inactive” each time.

`Cc1ccc(S(=O)(=O)NC(=O)NN2CC3CCCC3C2)cc1` (stereo unspecified): the activation in assay [1] was 8.47% and 8.97%. Besides, the viability in assay [2] was 120%. The Potency entry in assay [3], in assay [5], in assay [6] and in assay [7] was “inactive” in each case.

As to `COc1cc(S(C)(=O)=O)ccc1Nc1nc2ccc(-c3ccc(NC(=O)[C@H](C)c4ccc(F)cc4)cc3)cn2n1`, the activation in assay [1] is -11.7%. The Potency in assay [2] is 0.235 µM (active); in assay [3], 1.18 µM (active); in assay [5], 1.32 µM (active); in assay [7], 1.32 µM (active).

Take `CCn1c(-c2nonc2N)nc2c(C#CC(C)(C)O)ncc(OC[C@H]3CCCNC3)c21`: in assay [1], the activation is -17.2%. The viability in assay [2] was 101%. The Potency is 18.6 µM (active) in assay [3], 16.6 µM (active) in assay [4] and 20.9 µM (active) in assay [7].

Consider `O=c1ncn2nc(Sc3ccc(F)cc3F)ccc2c1-c1c(Cl)cccc1Cl`, for which the activation in assay [1] was 2.34%. Besides, the Potency was 20.9 µM (active) in assay [2], 20.9 µM (active) in assay [3] and 29.5 µM (active) in assay [6]. For the same compound, in assay [7], the Potency entry was “inactive”.

For the compound `CC(=O)[C@H]1CC[C@H]2[C@@H]3CC=C4C[C@@H](O)CC[C@]4(C)[C@H]3CC[C@]12C`, the activation in assay [1] was -3.95% and -16.2%. Besides, in assay [2], the viability was 112%. The Potency entry in assay [3], in assay [4], in assay [5], in assay [6] and in assay [7] was “inactive” throughout.

For the compound `CCN(CC)CCCC(C)Nc1nc(C)cc(Nc2ccc3nc(C)cc(N)c3c2)n1` (stereo unspecified), the activation in assay [1] was 4.87%. Moreover, in assay [2], the viability was 116%. The Potency in assay [3] is 29.5 µM (active). Further, the Potency entry in assay [5] and in assay [6] was “inactive” in each case.

What is called viability is a read-out of living cells in per cent, often relative to untreated cells.
